Bioassay records (PubChem)
This is a sample that favours compounds with a hit; in the whole collection about 1.1% have one here.
CCHF vOTU inh: blocks the CCHF virus ovarian tumor domain protease; CCHFV vOTU protease, Pep-AMC fluorescence; inhibition, % at 11.5 µM; 0.55% of 370,000 active; in the data active means inhibition above about 30%; further: 0% = vehicle wells with enzyme and 100% = no enzyme wells
BJeLR viability: BJeLR cell viability loss; BJeLR (HRASV12) viability, CellTiter-Glo ATP luminescence, 48 h; inhibition, % (concentration not given with the values); 0.17% of 300,000 active; AID 1554; in the data active means inhibition above about 50%
BioA inh: BioA (M. tuberculosis) enzyme inhibition | purified M. tuberculosis BioA enzyme, plate reader | inhibition, % at 9.99 µM | 0.096% of 360,000 active | AID 602481; in the data active means inhibition above about 40%
Yp Topo-I inh: blocks Yersinia pestis topoisomerase I activity; Y. pestis Topo-I cleavage product accumulation, plate reader; activity, % at 10 µM; 0.064% of 360,000 active; AID 504884; in the data active means activity above about 50%, passing the limit was not always enough
RecA intein inh: Mtb RecA intein splicing inhibition. P9WHJ3. 0.75% of 290,000 active. cell-free RecA intein splicing, fluorescence. inhibition, % (concentration not given with the values); in the data active means inhibition above about 30%;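 further: 0% = vehicle wells and 100% = reference inhibitor control wells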
Mtb bLac sens: beta-lactam sensitization of Mtb H37Rv. M. tuberculosis H37Rv growth with meropenem, percent inhibition. inhibition, % at 25 µM. 0.27% of 330,000 active. AID 434955;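 further: growth measured after seven days incubation then overnight dye step; 0% = bacteria only wells and 100% = bacteria with antibiotic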
GFP chromo cs: counter-screen: blocks GFP chromophore formation; 83% of 2,100 active; cell-free GFP chromophore formation, fluorescence; EC50, µM; shares compounds with RecA intein inh
The depositor's hits bear a star. Unless noted, how the calls were made is not given here.

Cc1sc2ncnc(Sc3nnnn3-c3ccccc3)c2c1C was read as CCHF vOTU inh 1, BJeLR viability 0, BioA inh 1, Yp Topo-I inh 2, RecA intein inh 34*, Mtb bLac sens 64 and GFP chromo cs 18*.
For O=C(Cc1ccncc1)NCC[C@@H]1CC[C@@H](NC(=O)Nc2ccc(F)cc2)[C@@H](CO)O1 the results were BioA inh -3.
`Cc1ccc(C2C(C#N)=C(N)Oc3n[nH]c(-c4cccs4)c32)s1` (stereo unspecified) gave CCHF vOTU inh -3, BJeLR viability 8, Yp Topo-I inh -3, RecA intein inh 67*, Mtb bLac sens -8 and GFP chromo cs 8.8*.
COC(=O)[C@]12C[C@H](CC(=O)NCc3cccc(C(F)(F)F)c3)C(=O)N(CCc3ccc(OC)c(OC)c3)C1=C[C@H](C(C)C)O[C@@H]2C1CC1 was read as CCHF vOTU inh 25.
For O=C(OCn1ncc(Cl)c(Cl)c1=O)c1ccc(C(F)(F)F)cc1 the results were CCHF vOTU inh 0, BJeLR viability -11, BioA inh -2, Yp Topo-I inh 3, RecA intein inh 80* and GFP chromo cs 1.4*.
`CCCNC(=O)N(C)C[C@H]1Oc2cc(C#CC(C)C)ccc2S(=O)(=O)N([C@@H](C)CO)C[C@@H]1C` gave BioA inh 1.
For CSc1nc(-c2ccccc2)nn1C(=O)c1ccc(Cl)cc1 the results were CCHF vOTU inh 13, BJeLR viability 7, BioA inh -1, Yp Topo-I inh 2, RecA intein inh 57*, Mtb bLac sens 33 and GFP chromo cs >38.
O=C(Sc1nnc(-c2ccccc2)o1)N1c2ccccc2Sc2ccccc21 was read as CCHF vOTU inh -5, BJeLR viability 4, BioA inh 2, Yp Topo-I inh -11, RecA intein inh 57*, Mtb bLac sens 91 and GFP chromo cs 0.92*.
CCN1Cc2c(/C=C/c3ccccc3)nc3ccc(OC)cc3c2N(c2cccc(Cl)c2)C1 was read as CCHF vOTU inh 4, BJeLR viability -7, Yp Topo-I inh 11, RecA intein inh 34*, Mtb bLac sens 90 and GFP chromo cs 23*.
For Cc1ccc(S(=O)(=O)N(C)C[C@@H]2Oc3ccc(NC(=O)NC4CCCCC4)cc3CC(=O)N([C@H](C)CO)C[C@@H]2C)cc1 the results were BioA inh -1.
`COCC(=O)Nc1ccc2c(c1)C(=O)N(C)[C@H]1CC[C@@H](CC(=O)NCC3CCCCC3)O[C@H]1CO2` gave BioA inh 3.
`C[C@@H]1CN([C@H](C)CO)C(=O)c2cccc(NC(=O)NC3CCCCC3)c2O[C@@H]1CN(C)S(=O)(=O)c1cccs1` gave BioA inh 1.
Oc1ccc(O)c2c1C1c3ccccc3C2c2ccccc21 was read as BJeLR viability -12, RecA intein inh 44*, Mtb bLac sens -1 and GFP chromo cs 10*.
Screening Cc1[nH]nc2c1C1(CCN(Cc3ccccc3)CC1)C(C#N)=C(N)O2 returned CCHF vOTU inh 1, BJeLR viability -9, BioA inh 17, Yp Topo-I inh 8, RecA intein inh 85*, Mtb bLac sens -8 and GFP chromo cs 14*.
For COCCn1c(N)c(C(=O)NCc2cccs2)c2nc3ccccc3nc21 the results were CCHF vOTU inh -40, BJeLR viability -9, BioA inh 3, Yp Topo-I inh 8, RecA intein inh 62*, Mtb bLac sens 6 and GFP chromo cs >38.
For CCC(=O)N1CC2(c3ccccc3)CN(C(=O)CC)CC(c3ccccc3)(C1)C2=O the results were CCHF vOTU inh -6, BJeLR viability 0, Yp Topo-I inh 7, RecA intein inh 0 and Mtb bLac sens -7.
`O=C(Cc1cc(=O)[nH][nH]1)N/N=C/C(Cl)=C/c1ccccc1` gave CCHF vOTU inh -6, BJeLR viability 15, BioA inh 0, Yp Topo-I inh 18, RecA intein inh 81*, Mtb bLac sens 2 and GFP chromo cs 6*.
Screening O=C(C[C@H]1CC[C@@H]2[C@H](COC[C@H](O)CN2C(=O)Nc2cc(Cl)cc(Cl)c2)O1)NCC1CCCCC1 returned BioA inh 1.
`O=C(NCc1cccnc1)/C(=C/c1ccc(-c2cccc(C(F)(F)F)c2)o1)NC(=O)c1ccccc1` gave CCHF vOTU inh 21, BJeLR viability 3, BioA inh -2, Yp Topo-I inh 30, RecA intein inh 2 and Mtb bLac sens 20.
